This is part of a sample that, as a whole, favours compounds with a hit. Of some 83,000 tested, about 20% had one in any assay.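 The endpoint reported here, percent growth, reads 100 for growth as untreated, 0 for no net growth and -100 for all cells dead.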 Active and inactive are the calls of the source. Rule for the calls: active = growth percent below 10; inactive = the rest.
Experiments:
Assay in all cases: NCI-60 one-dose screen, 48 h (100 = growth as untreated, 0 = no growth, -100 = all killed)
Conditions in all cases: 10 µM unless noted
[1] = tested on: NCI-H23 lung
[2] = tested on: NCI-H226 lung
[3] = tested on: NCI-H322M lung
[4] = tested on: HOP-62 NSCLC
[5] = tested on: NCI-H460 lung
[6] = tested on: HOP-92 NSCLC
[7] = tested on: NCI-H522 lung
[8] = tested on: A549/ATCC NSCLC
[9] = tested on: 786-0 renal
[10] = tested on: COLO 205 colon
[11] = tested on: DU-145 prostate
[12] = tested on: K-562 leukemia
[13] = tested on: MALME-3M melanoma
[14] = tested on: MDA-MB-231 breast
[15] = tested on: RXF 393 renal
[16] = tested on: SF-268 CNS
[17] = tested on: SF-295 CNS
[18] = tested on: SF-539 CNS
[19] = tested on: UACC-257 melanoma
[20] = tested on: M14 melanoma

Measured: growth

NC1CCN(c2nc(Nc3cccc(C(F)(F)F)c3)c3c(=O)[nH]ccc3n2)CC1
active: [1] -58.9% | [2] -62.5% | [3] -12.7% | [4] -58.8% | [5] -59.1% | [6] -61.5% | [7] -85.3% | [8] -52.2% | [9] -97.7% | [10] -61.1% | [11] 7.32% | [12] -48.7% | [13] -64.1% | [14] -62% | [15] -93.6% | [16] -46.2% | [17] -56.7% | [18] -96.5% | [19] -74.6% | [20] -95.2%

CCN1C(=O)N(CC)C2Nn3c(s/c(=C\c4ccc([N+](=O)[O-])cc4)c3=O)=NC21 (stereo not given)
active: [7] 9.71%
inactive: [1] 69.3% | [2] 80.1% | [3] 89.7% | [4] 96.2% | [5] 98.3% | [6] 84.1% | [8] 82.4% | [9] 85.1% | [10] 35.5% | [11] 91.8% | [12] 29.4% | [13] 70.3% | [14] 47.8% | [15] 103% | [16] 90% | [17] 93.9% | [18] 94.3% | [19] 43.4% | [20] 48%

N#Cc1c(-c2ccccc2)nc(SCC(=O)Nc2nc(-c3ccc(Cl)cc3)cs2)[nH]c1=O
inactive: [1] 84.1% | [2] 95.9% | [3] 97.9% | [4] 90.2% | [5] 106% | [6] 80.7% | [7] 77.6% | [8] 94.6% | [9] 96.2% | [10] 106% | [11] 113% | [12] 94.2% | [13] 129% | [14] 120% | [15] 110% | [16] 103% | [17] 98.2% | [18] 100% | [19] 97.4% | [20] 93.7%

COc1cc(CNS(=O)(=O)c2ccc(C)cc2)ccc1OCc1cn(-c2ccccc2)nn1
inactive: [1] 83% | [2] 81.5% | [3] 92.8% | [4] 97% | [5] 97.1% | [6] 68.4% | [7] 76.5% | [8] 90.7% | [9] 95.2% | [10] 108% | [11] 103% | [12] 73.4% | [13] 99.7% | [14] 95.4% | [15] 99.9% | [16] 98.2% | [17] 93.5% | [18] 94.6% | [19] 82.3% | [20] 99.2%

COc1ccc(-c2nc3sc(-c4ccccc4)cn3n2)cc1
inactive: [1] 72% | [2] 76.3% | [3] 85.8% | [4] 50.5% | [5] 34.9% | [6] 67.6% | [7] 29.6% | [8] 50.8% | [9] 88% | [10] 36.7% | [11] 83.5% | [12] 23.8% | [13] 67.6% | [14] 47% | [15] 75.3% | [16] 71.8% | [17] 61.8% | [18] 75.2% | [19] 71.8% | [20] 28.4%

Cc1cccc(OCC(O)CN2CCN(c3ccc(Cl)cc3)CC2)c1 (stereo not given)
inactive: [1] 95.2% | [2] 112% | [3] 125% | [4] 118% | [5] 108% | [6] 80% | [7] 109% | [8] 98.5% | [9] 96.5% | [10] 96.7% | [11] 113% | [12] 96.9% | [13] 153% | [14] 98.7% | [15] 118% | [16] 99.4% | [17] 94.5% | [18] 104% | [19] 108% | [20] 94.7%

CCc1ccccc1-n1c(N)c(C#N)c(-c2ccc(Cl)cc2)c(C#N)c1=O
inactive: [1] 107% | [2] 110% | [3] 140% | [4] 101% | [5] 111% | [6] 80% | [7] 94.2% | [8] 117% | [9] 112% | [10] 126% | [11] 110% | [12] 114% | [13] 173% | [14] 94.8% | [15] 113% | [16] 104% | [17] 99.3% | [18] 103% | [19] 125% | [20] 104%

O=C(Cc1ccc(F)c(Cl)c1)Nc1cc(C2(C(F)(F)F)CC2)nn1Cc1ccccc1
inactive: [1] 55.3% | [2] 43.2% | [3] 89.6% | [5] 79% | [7] 58.2% | [8] 60.3% | [9] 34.6% | [10] 66.3% | [11] 89.8% | [12] 77.1% | [13] 60.4% | [14] 14.1% | [16] 17.1% | [17] 24.8% | [18] 50.6% | [19] 91.1% | [20] 70.8%
active: [4] -32.7% | [6] -19.5% | [15] -23.5%

C/C=C(\C)C(=O)N[C@H]1[C@@H](OC(C)=O)C[C@]2(C)C3CC[C@@]4(C)C(CC[C@@H]4C(C)N(C)C)C3CCC2[C@H]1O (stereo not given in full)
inactive: [1] 74.4% | [2] 101% | [3] 67.7% | [4] 91.9% | [5] 59% | [6] 71% | [7] 99.4% | [8] 78.5% | [9] 66.1% | [10] 75.8% | [11] 87.4% | [12] 50.2% | [14] 78% | [15] 83.2% | [16] 42.7% | [17] 78.2% | [18] 37%
active: [13] 7.93% | [19] 3.29% | [20] -32.7%

O=c1c2cc(F)ccc2sc2c(NCCO)nc3ccccc3c12
inactive: [1] 95.6% | [2] 103% | [3] 99.7% | [4] 105% | [5] 112% | [6] 110% | [7] 91.1% | [8] 101% | [9] 104% | [10] 114% | [11] 112% | [12] 98.3% | [13] 120% | [14] 98.1% | [15] 109% | [16] 103% | [17] 104% | [18] 99.9% | [19] 104% | [20] 114%

CCc1ccc2nc(NC(=O)Cc3csc(NC(=O)c4ccco4)n3)sc2c1
inactive: [1] 85.1% | [2] 72.6% | [3] 81.5% | [4] 86.3% | [5] 79% | [7] 60.4% | [8] 91.3% | [9] 71.6% | [10] 107% | [11] 67% | [12] 64.5% | [13] 59.6% | [14] 67.9% | [15] 73.1% | [16] 43.3% | [17] 77.6% | [18] 34.8% | [19] 101% | [20] 96.7%
active: [6] -17.9%

COc1cc(CCCO)c(OC)c(OC)c1OC
inactive: [1] 104% | [2] 102% | [3] 96.1% | [4] 111% | [5] 108% | [6] 100% | [7] 106% | [8] 102% | [9] 103% | [10] 122% | [11] 109% | [12] 104% | [13] 100% | [14] 109% | [15] 108% | [16] 101% | [17] 106% | [18] 97.1% | [19] 103% | [20] 110%

CCCCCCn1c(-c2ccc(C(=O)O/N=C(\N)c3ccc4c(c3)OCO4)cc2)nc(-c2ccccc2)c1-c1ccccc1
active: [1] -30.8% | [5] 4.23% | [6] -57.5% | [7] -58.9% | [8] -25.3% | [9] -65.9% | [11] 0.0183% | [12] -29.7% | [15] -27.2% | [18] -30.2%
inactive: [2] 64.6% | [3] 73.9% | [4] 64.8% | [10] 35.7% | [13] 28.1% | [14] 26.3% | [16] 41.1% | [17] 30.6% | [19] 62% | [20] 56.2%

Cc1cc2[nH]c(=O)c3c4ncccc4cn3c2cc1C
active: [5] -33.9% | [7] -23.7% | [9] 7.03% | [12] 3.34% | [17] -14.7%
inactive: [1] 70% | [2] 51.8% | [3] 29.9% | [4] 59% | [6] 83.3% | [8] 49.8% | [10] 14.8% | [11] 35.6% | [13] 70.1% | [14] 28.8% | [15] 18.1% | [16] 41.7% | [18] 26.7% | [19] 108% | [20] 67.3%

— PubChem BioAssay (NCI)
